27 molecules from PubChem BioAssay (NCATS) can be followed below.

Values joined by “and” are separate entries in the source; they are usually repeats but may differ in a detail not shown here. Equal values may be shown once. Inconclusive results are not listed. More than one record can exist for a structure, and the calls need not agree. Active and inactive are the calls of the source. The call rests on the fitted dose curve; in most records, active means well fitted cell-killing curve with a large enough effect; inconclusive means small, poorly fitted or top-dose-only effect, or effect the other way; inactive means no such curve, though single readings can be large or run the other way.
Potency means the concentration at half of the fitted maximal effect.

This assay in a line: Viability qHTS for spleen associated tyrosine kinase inhibitor (SYKi) drug resistant MV4-11 cells (AID 1963824). Further: nearly all actives have a fitted effect of over 35% in size. Particulars: SYKi-resistant MV4-11 viability, CellTiter-Glo, 72 h; series mostly up to 45 µM; viability, % of control: at the top concentration. In outline:
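SYK inhibitor-resistant MV4-11 AML cells, 500 per well, added to predispensed compounds and incubated 72 hr at 37 C, 5% CO2. Viability measured by CellTiter-Glo luminescence after 10 min at room temperature.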
For orientation: Quantitative high-throughput screening tests each substance at several concentrations.
As for `COc1ccc([C@@H]2Sc3ccccc3N(CCN(C)C)C(=O)[C@@H]2OC(C)=O)cc1`, the Potency is 7.5 µM (active) and inactive.

In the case of `CC(C)COCC(CN(Cc1ccccc1)c1ccccc1)N1CCCC1` (configuration not stated), the Potency was 15 µM (active) and 11.8 µM (active).

Consider `Cc1ccc(S(=O)(=O)Cc2nc(-c3ccc(C(=O)NCc4cccnc4)cc3)oc2C)cc1`, for which the Potency was 0.0105 µM (active).

For `CC/C=C(\C(=O)N[C@@H]1C(=O)N2C(C(=O)OCOC(=O)C(C)(C)C)=C(COC(N)=O)CS[C@H]12)c1csc(N)n1`, the “viability, % of control” value was 70.2% (inactive).

Regarding `CCN(CC)CCCC(C)Nc1c2ccc(Cl)cc2nc2ccc(OC)cc12` (configuration not stated), the Potency is 2.09 µM (active) and 3.99 µM (active).

For `COc1cc(C(=O)O)ccc1NC(=O)[C@@H]1N[C@@H](CC(C)(C)C)[C@](C#N)(c2ccc(Cl)cc2F)[C@H]1c1cccc(Cl)c1F`, the Potency was 5.25 µM (active).

Turning to `CC(=O)OCC1=C(C(=O)O)N2C(=O)[C@@H](NC(=O)Cc3cccs3)[C@H]2SC1`, the “viability, % of control” value is 75.2% (inactive).

For `CC[C@]1(O)C[C@@H]2CN(CCc3c([nH]c4ccccc34)[C@@](C(=O)OC)(c3cc4c(cc3OC)N(C)[C@H]3[C@@](O)(C(=O)OC)[C@H](OC(C)=O)[C@]5(CC)C=CCN6CC[C@]43[C@@H]65)C2)C1`, the Potency entry is “inactive and 94.4 nM (active) and 18.4 nM (active)”.

On to `Cc1c[nH]c2ncnc(N3CCC(CN)(C(=O)Nc4cccc(OC(=O)N(C)C)c4)CC3)c12`, for which the Potency is 1.3 µM (active) and 1.66 µM (active).

In the case of `Cc1cnc(NC(=O)c2cc(Oc3cnc(C(=O)N(C)C)nc3)c3cc(C)oc3c2)cn1`, the “viability, % of control” value was 101% (inactive).

As to `CN1C(CCl)Nc2cc(Cl)c(S(N)(=O)=O)cc2S1(=O)=O` (configuration not stated), the “viability, % of control” value was 80.8% (inactive).

As to `COc1ccc(C(=O)NCc2ccc(OCCN(C)C)cc2)cc1OC`, the “viability, % of control” value is 78% (inactive).

On to `OCCN1CCN(CCCN2c3ccccc3Sc3ccc(Cl)cc32)CC1`, for which the Potency is 8.41 µM (active).

Consider `CSc1ccc2c(c1)N(CCC1CCCCN1C)c1ccccc1S2` (configuration not stated), for which the Potency was 13.3 µM (active).

In the case of `COc1ccc(CNc2nc(N(CCO)CCO)nc3c2ncn3C(C)C)cc1`, the Potency is 5.8 µM (active).

Regarding `CC(C)n1nc(-c2cc3cc(O)ccc3[nH]2)c2c(N)ncnc21`, the Potency was 668 nM (active) and 291 nM (active).

As to `COc1ccccc1OCC(O)CO` (configuration not stated), the “viability, % of control” value was 89.6% (inactive).

For the molecule `COc1cc(Cc2cnc(N)nc2N)cc(OC)c1OC`, the “viability, % of control” value is 101% (inactive).

With `COc1ccc2nc3n[nH]c(C)c3c(NCCOCCO)c2c1`, the Potency was 16.4 µM (active) and 13.2 µM (active).

For the molecule `CCCNC(C)(C)COC(=O)c1ccccc1`, the “viability, % of control” value is 79.1% (inactive).

`CCN(c1cc(C#CCN2CCOCC2)cc(C(=O)NCc2c(C)cc(C)[nH]c2=O)c1C)C1CCC(N(C)CCOC)CC1` (configuration not stated): the Potency result was “inactive”.

`CCN(CC)CCOC(=O)c1ccc(N)cc1`: the “viability, % of control” value was 82.4% (inactive).

On to `C[C@@H]1CCN(C(=O)[C@H](CCCN=C(N)N)NS(=O)(=O)c2cccc3c2NC[C@H](C)C3)[C@@H](C(=O)O)C1`, for which the “viability, % of control” value is 89% (inactive).

With `CC[C@]12C=CCN3CC[C@@]4(c5cc([C@@]6(C(=O)OC)C[C@H]7C[C@@H](C(C)(F)F)CN(Cc8c6[nH]c6ccccc86)C7)c(OC)cc5N(C)[C@H]4[C@@](O)(C(=O)OC)[C@@H]1OC(C)=O)[C@@H]32`, the Potency is 0.0494 µM (active).

Take `C[C@@H]1CC(=O)Nc2cccc(-c3ccc4c(c3)c(-c3cnn(C)c3)nn4C)c2N1`: the Potency is 1.32 µM (active).

With `CC(COc1ccccc1)NN` (configuration not stated), the “viability, % of control” value was 84.9% (inactive).

As to `CCCC1(CCC)CCC2(CCN(CCCN(CC)CC)C2)CC1`, the Potency was 2.31 µM (active).
